Test results from PubChem BioAssay (Tox21).
Inconclusive results are not listed. A call without a number means that no potency is given here. A number with no mark means an inactive call. Calls of active or inactive are those of the source. Unless noted, the call rests on the fitted dose curve; in most records, active means well fitted curve in the direction sought with a large enough effect in the repeat runs; inconclusive means weak or mixed curves; inactive means no such curve, though single readings can be large; an effect the other way counts as inactive or inconclusive.

Key:
[1] = biological target: Retinoic acid receptor RXR-alpha (Homo sapiens) (UniProt P19793); assay: qHTS assay to identify small molecule agonists of the RXR signaling pathway (AID 1159527; calls by dose curve; further: nearly all actives have a fitted effect of over 35% in size)
In short: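 Cells plated at 2,000/well, rested 5 hr at 37 C, pin-dosed with DMSO compound solutions, incubated 16 hr, then loaded with B/G FRET substrate for 2 hr at RT before dual-emission fluorescence reading.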

[2] = qHTS assay to identify small molecule agonists of the RXR signaling pathway - cell viability counter screen (AID 1159529);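 further: HEK 293T cells carrying an RXR-alpha UAS beta-lactamase reporter; series mostly up to about 77 µM; nearly all actives have a fitted effect of over 50% in size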
In short: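 Steps: seed RXR-alpha-UAS-bla HEK 293T cells in assay medium containing 2% charcoal-stripped FBS; incubate 5 hr; add compounds in DMSO; incubate 16 hr at 37 C; after the bla read, add CellTiter-Glo and read luminescence at 30 min.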

[3] = qHTS assay to identify small molecule antagonists of the retinoid acid receptor (RAR) signaling pathway - cell viability counter screen (AID 1159551); further: nearly all actives have a fitted effect of over 35% in size
In short: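 Seed C3RL4 cells; next day add compound, then retinol to 1 uM final; incubate 6 h at 37 C; add CellTiter-Glo; read luminescence after 30 min at RT.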

Retinoic acid receptor RXR-alpha (Homo sapiens), sequence (P19793 whole entry, looked up): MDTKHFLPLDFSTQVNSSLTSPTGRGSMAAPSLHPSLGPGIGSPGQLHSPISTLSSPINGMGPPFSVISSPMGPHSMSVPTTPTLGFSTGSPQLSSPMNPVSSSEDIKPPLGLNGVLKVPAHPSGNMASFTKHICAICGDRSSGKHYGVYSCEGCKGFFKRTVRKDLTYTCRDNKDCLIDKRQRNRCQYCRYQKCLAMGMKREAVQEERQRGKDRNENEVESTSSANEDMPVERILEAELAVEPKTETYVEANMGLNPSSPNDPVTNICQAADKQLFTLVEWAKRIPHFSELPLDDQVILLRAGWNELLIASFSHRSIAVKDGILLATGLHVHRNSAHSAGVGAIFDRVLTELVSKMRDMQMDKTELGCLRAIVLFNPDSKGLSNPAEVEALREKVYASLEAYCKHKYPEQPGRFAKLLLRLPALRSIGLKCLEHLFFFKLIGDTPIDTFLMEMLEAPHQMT

Structure (SMILES): COCCOCCOCCOCCO
- Potency [1]: inactive
- outcome [2]: inactive

Structure (SMILES): Cc1cccc(C)c1NC(=O)c1ccccc1C(=O)O
- Potency [1]: inactive
- outcome [2]: inactive

Structure (SMILES): COc1ccc(Br)c(C)c1
- Potency [1]: inactive
- outcome [2]: inactive
- outcome [3]: inactive

Structure (SMILES): C[Si](C)(C)C
- Potency [1]: inactive
- outcome [2]: inactive

Structure (SMILES): COc1cc2c(cc1OC)C(=O)CC2
- Potency [1]: inactive
- outcome [2]: inactive

Structure (SMILES): Cc1ccc(C=O)cc1C
- Potency [1]: inactive
- outcome [2]: inactive

Structure (SMILES): CN(C)C(=O)CNC(=O)Cc1ccccc1
- Potency [1]: inactive
- outcome [2]: inactive

Structure (SMILES): O=C1O[C@@H]2[C@@H](O)[C@H](O)O[C@@H]2[C@H]1O
- Potency [1]: inactive
- outcome [2]: inactive
- outcome [3]: inactive

Structure (SMILES): Oc1cn2c(n1)Nc1ccc(Cl)c(Cl)c1C2
- activation [1]: 5.44% [at 15.8 µM]
- activity change, negative = cytotoxicity [2]: -0.221% [at 15.8 µM]

Structure (SMILES): CCCC/C=C\CCCCCCCCCC=O
- Potency [1]: inactive
- outcome [2]: inactive
- outcome [3]: inactive

Structure (SMILES): CC(C)(C)c1nnc(NS(=O)(=O)c2ccc(N)cc2)s1
- Potency [1]: inactive
- outcome [2]: inactive

Structure (SMILES): c1ccc2nccnc2c1
- Potency [1]: inactive
- outcome [2]: inactive

Structure (SMILES): Cc1ccc(S(=O)(=O)O)c(C)c1
- Potency [1]: inactive
- outcome [2]: inactive
- outcome [3]: inactive

Structure (SMILES): CCCC(=O)C(C)=O
- Potency [1]: inactive
- outcome [2]: inactive
- outcome [3]: inactive

Structure (SMILES): CC(=O)NCc1c(I)c(NC(C)=O)c(I)c(C(=O)O)c1I
- Potency [1]: inactive
- outcome [2]: inactive
- outcome [3]: inactive

Structure (SMILES): CC(=O)NCCCCCC(=O)O
- Potency [1]: inactive
- outcome [2]: inactive
- outcome [3]: inactive

Structure (SMILES): C[C@@H](Oc1ccc(CNC(=O)c2cccnc2Oc2ccc3c(c2)OCO3)c(F)c1)C(=O)O
- Potency [1]: inactive
- outcome [2]: inactive
- outcome [3]: inactive

Structure (SMILES): CCCCNC1CC(C)(C)NC(C)(C)C1
- Potency [1]: inactive
- outcome [2]: inactive
- outcome [3]: inactive

Structure (SMILES): COC(=O)c1ccccc1C(=O)c1ccc(OCCN2CCCCC2)cc1
- Potency [1]: inactive
- outcome [2]: inactive
- outcome [3]: inactive

Structure (SMILES): CC(C)(C)c1n[nH]c(=S)n(N)c1=O
- Potency [1]: inactive
- outcome [2]: inactive
- outcome [3]: inactive

Structure (SMILES): NS(=O)(=O)c1ccc(NC(=O)CCC(=O)O)cc1
- Potency [1]: inactive
- outcome [2]: inactive
- outcome [3]: inactive

Structure (SMILES): O=C(OCc1ccccc1)C(=O)OCc1ccccc1
- Potency [1]: inactive
- outcome [2]: inactive
- outcome [3]: inactive

Structure (SMILES): CC(CO)c1ccccc1 (stereo unspecified)
- Potency [1]: inactive
- outcome [2]: inactive
- outcome [3]: inactive

Structure (SMILES): COCCOCCOCCOCCOCCO
- Potency [1]: inactive
- outcome [2]: inactive
- outcome [3]: inactive

Structure (SMILES): COc1cc(C(=S)N2CCOCC2)cc(OC)c1OC
- Potency [1]: inactive
- outcome [2]: inactive
- outcome [3]: inactive
